Measurements from PubChem BioAssay (EPA / NIEHS).
Inconclusive results are not listed. The source made the active and inactive calls. The calls were made as follows, unless noted: active = hit-call score of the fitted dose curve at least 0.9, where 1 is the maximum; inactive = score below 0.9.

Columns and labels:
[1] = ACEA_ER_80hr: ACEA Biosciences xCELLigence Real-Time Cell Analysis on Estrogen Receptor Agonism for Proliferation (AID 2282667; active = hit-call score of the fitted dose curve at least 0.9, where 1 is the maximum); settings: T47D proliferation, impedance (xCELLigence), 80 h
Procedure, shortened: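 Real-time impedance growth kinetics of human T-47D breast cells read 80 h after dosing, gain-of-signal fitted relative to DMSO. Compounds: 1:4 serial series, top final concentration 100 uM, n = 2.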

[2] = APR_HepG2_NuclearSize_24hr: Apredica 24-hour HepG2 Assay for Nuclear Size (AID 2282907); settings: high-content imaging, actives raise or lower the signal
Procedure, shortened: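 After fixation and permeabilization, 24-hr-treated HepG2 cells were stained with Hoechst 33342 and imaged on an ArrayScan (20x). Doses spanned 0.39–200 uM in duplicate. Nuclear diameter changes in either direction were fitted relative to 0.5% DMSO controls.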

[3] = APR_HepG2_CellLoss_24hr: Apredica 24-hour HepG2 Assay for Cell Loss (AID 2282908); settings: high-content imaging
Procedure, shortened: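 Duplicate wells received compound at ten concentrations (0.39–200 uM; final DMSO 0.5% v/v). After fixation with formaldehyde, nuclei stained with Hoechst 33342 were imaged at 20x. Loss or gain of cell count was fitted relative to DMSO controls.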

[4] = APR_HepG2_MicrotubuleCSK_24hr: Apredica 24-hour HepG2 Assay for Microtubule CSK Stabilty (AID 2282909); settings: HepG2 microtubule cytoskeleton imaging, actives raise or lower the signal
Procedure, shortened: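 Microtubule stability is scored from tubulin immunofluorescence in fixed HepG2 cells imaged at 20x. Cells receive ten compound concentrations up to 200 uM for 24 h; taxol and DMSO serve as positive and negative controls.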

[5] = APR_HepG2_MitoticArrest_24hr: Apredica 24-hour HepG2 Assay for Mitotic Arrest (AID 2282910); settings: high-content imaging, actives raise or lower the signal
Procedure, shortened: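 Treatment lasted 24 hr in the human HepG2 line at 0.39–200 uM, solvent held at 0.5% DMSO. Fixed cells were stained with Hoechst 33342 and anti-phospho-histone H3, imaged at 20x, and analysed by gain- or loss-of-signal fitting against DMSO.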

[6] = APR_HepG2_MitoMembPot_24hr: Apredica 24-hour HepG2 Assay for Mitochondrial Membrane Potential (AID 2282911); settings: imaging, actives raise or lower the signal
Procedure, shortened: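 Mitochondrial membrane potential imaged via MitoTracker Red CMXRos (250 nM, 30 min pre-fixation) in fixed HepG2 cells with Hoechst nuclear identification. Ten concentrations 0.39–200 uM, 24 h treatment, 0.5% DMSO; CCCP as positive control.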

[7] = APR_HepG2_MitoMass_24hr: Apredica 24-hour HepG2 Assay for Mitochondrial Mass (AID 2282912); settings: high-content imaging, actives raise or lower the signal
Procedure, shortened: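 Readout: fluorescence of MitoTracker Red CMXRos (250 nM, added 30 min pre-fixation) in fixed HepG2 cells imaged by HCS. Exposure lasted 24 hr at 0.39–200 uM; increases and decreases were both fitted relative to DMSO.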

[8] = APR_HepG2_p53Act_24hr: Apredica 24-hour HepG2 Assay for p53 Activation (AID 2282913); settings: high-content imaging, actives raise or lower the signal;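 also: p53 protein immunofluorescence averaged per cell in HepG2 with Hoechst nuclei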
Procedure, shortened: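 Fluorescence imaging of formaldehyde-fixed HepG2 cells labelled for p53 and with Hoechst, 24 h after dosing (0.39–200 uM, duplicate wells, 0.5% v/v DMSO). Signal fitted in both directions relative to DMSO.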

[9] = APR_HepG2_CellCycleArrest_72hr: Apredica 72-hour HepG2 Assay for Cell Cycle Arrest (AID 2282914); settings: high-content imaging, actives raise or lower the signal
Procedure, shortened: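 Read-out: nuclear DNA content from Hoechst 33342 high-content imaging (20x, six fields/well) after 3.7% formaldehyde fixation, fitted bidirectionally against DMSO. Treatment was 72 h in HepG2, ten concentrations 0.39–200 uM, duplicate, 0.5% DMSO.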

[10] = APR_HepG2_CellLoss_72hr: Apredica 72-hour HepG2 Assay for Cell Loss (AID 2282915); settings: high-content imaging
Procedure, shortened: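 HepG2 cells were exposed for 72 hr to compounds at 0.39–200 uM (ten concentrations, duplicate) in 0.5% v/v final DMSO. Nuclei were stained with Hoechst 33342 after 3.7% formaldehyde fixation, imaged at 20x, and counted; fits bidirectional versus DMSO.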

[11] = APR_HepG2_P-H2AX_72hr: Apredica 72-hour HepG2 Assay for H2AX Phosphorylation (AID 2282916); settings: imaging, actives raise or lower the signal;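 also: phospho-histone H2A.x immunostain intensity per cell marking DNA damage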
Procedure, shortened: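 Phospho-H2A.x imaging endpoint in HepG2 after 72 hr compound exposure (0.39–200 uM, duplicate wells). Activity derived by bidirectional curve fitting with DMSO as baseline.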

[12] = APR_HepG2_MitoticArrest_72hr: Apredica 72-hour HepG2 Assay for Mitotic Arrest (AID 2282918); settings: high-content imaging, actives raise or lower the signal
Procedure, shortened: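 High-content imaging of fixed human HepG2 cells after 72 h compound exposure (0.39–200 uM, duplicates, 0.5% DMSO); mitotic arrest scored from phospho-histone H3 and nuclear Hoechst staining relative to DMSO.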

[13] = APR_HepG2_MicrotubuleCSK_72hr: Apredica 72-hour HepG2 Assay for Microtubule CSK Stabilty (AID 2282919); settings: HepG2 microtubule cytoskeleton, high-content imaging, actives raise or lower the signal
Procedure, shortened: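 Ten-point dosing (0.39–200 uM, 0.5% DMSO) of HepG2 for 72 hr, with taxol as the cytoskeletal positive control. The cells were formaldehyde-fixed and then stained with alpha-tubulin/Cy5 and Hoechst. Imaging at 20x used a −2 um Z offset for tubulin.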

[14] = APR_HepG2_P-H2AX_24hr: Apredica 24-hour HepG2 Assay for H2AX Phosphorylation (AID 2282920); settings: high-content imaging, actives raise or lower the signal
Procedure, shortened: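 High-content imaging of phospho-histone H2A.x immunofluorescence, nuclei counterstained with Hoechst 33342, in fixed HepG2 cells. Compounds ran 0.39–200 uM in duplicate for 24 h, final DMSO 0.5%. Signal change fitted both directions against DMSO.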

[15] = APR_HepG2_StressKinase_72hr: Apredica 72-hour HepG2 Assay for Stress Kinase (AID 2282921); settings: HepG2 stress kinase (phospho-c-Jun) imaging, actives raise or lower the signal
Procedure, shortened: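 Stress kinase signal reflects nuclear phospho-c-Jun staining in fixed, permeabilized cells exposed 72 h to compound at 0.39–200 uM; DMSO-normalized, fitted for increases or decreases.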

[16] = APR_HepG2_StressKinase_24hr: Apredica 24-hour HepG2 Assay for Stress Kinase (AID 2282922); settings: HepG2 stress kinase (phospho-c-Jun) imaging, actives raise or lower the signal
Procedure, shortened: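 After 24 hr compound treatment (up to 200 uM, final DMSO 0.5% v/v), HepG2 cells are fixed and multiplex-labeled; phospho-c-Jun intensity is captured by high-content fluorescence imaging and analyzed relative to DMSO.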

[17] = APR_HepG2_p53Act_72hr: Apredica 72-hour HepG2 Assay for p53 Activation (AID 2282923); settings: high-content imaging, actives raise or lower the signal;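 also: average cellular p53 protein immunofluorescence intensity in HepG2 cells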
Procedure, shortened: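 Fixed-cell p53 staining (sheep primary, Cy5 secondary) measured by fluorescence imaging following 72 hr treatment at 0.39–200 uM in 0.5% DMSO; DMSO served as negative control and baseline.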

[18] = APR_HepG2_MitoMass_72hr: Apredica 72-hour HepG2 Assay for Mitochondrial Mass (AID 2282924); settings: high-content imaging, actives raise or lower the signal;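 also: MitoTracker Red CMXRos stain intensity per cell imaged as mitochondrial mass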
Procedure, shortened: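 Steps: treat HepG2 72 hr (0.39–200 uM, duplicate wells); load MitoTracker Red CMXRos, 250 nM, 30 min; fix with 3.7% formaldehyde, permeabilise with 0.5% Triton X-100; capture images, nuclei via Hoechst 33342; fit bidirectionally against DMSO.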

Measured: AC50

NC(=O)Cn1c(=O)cc(CCN2CCN(c3nccc4sccc34)CC2)c2ccc(F)cc21
active: [10] 82 µM | [11] 101 µM | [12] 98.9 µM | [17] 101 µM
inactive: all other assays above

CNC(=O)[C@H]1O[C@@H](n2cnc3c(NCc4cc(Cl)ccc4OCc4cc(C)no4)ncnc32)[C@H](O)[C@@H]1N
active: [6] 0.0385 µM
inactive: all other assays above

CC=Cc1ccc(O)c(OC)c1
inactive: all assays above

c1cc(-c2ccncc2)ccn1
inactive: all assays above
